MITF primary: inhibitors of human MITF | AID 1259374 | inhibition, % at 2.6 µM | 650,000 tested, 0.91% active | AlphaScreen MITF homodimerization, bead proximity signal | O75030; in the data active = inhibition above about 50%
GPR151 ag: activators of human GPR151; Q8TDV0; PathHunter beta-arrestin GPR151 cells, luminescence; AID 1508602; activation, % at 11.2 µM; 650,000 tested, 1% active; in the data active = activation above about 4.9%
Target sequence (Q8TDV0 whole entry, looked up): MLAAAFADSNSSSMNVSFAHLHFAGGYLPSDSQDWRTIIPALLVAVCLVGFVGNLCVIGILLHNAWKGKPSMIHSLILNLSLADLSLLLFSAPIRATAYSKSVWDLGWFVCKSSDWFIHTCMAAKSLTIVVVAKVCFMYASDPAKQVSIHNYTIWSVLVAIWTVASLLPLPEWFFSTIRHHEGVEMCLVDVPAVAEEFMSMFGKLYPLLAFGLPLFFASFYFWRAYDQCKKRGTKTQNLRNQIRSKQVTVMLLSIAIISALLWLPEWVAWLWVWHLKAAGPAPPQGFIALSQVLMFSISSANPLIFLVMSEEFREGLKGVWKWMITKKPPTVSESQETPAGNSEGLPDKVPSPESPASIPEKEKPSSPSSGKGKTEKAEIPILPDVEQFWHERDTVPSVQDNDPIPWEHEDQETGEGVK
FBW7 act: activators of human E3 ligase FBW7; Q969H0; AlphaScreen FBW7–phospho-cyclin E peptide binding, activator screen; normalized activity (activation), % at 26.1 µM; 650,000 tested, 0.13% active; in the data active = normalized activity above about 1.9%;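 also: purified mutant Fbw7 with reduced substrate affinity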
TEAD-YAP inh: TEAD-YAP interaction inhibition | HEK-TIYL cells, TEAD-Gal4/YAP UAS-luciferase luminescence | inhibition, % at 9.12 µM | 640,000 tested, 1.4% active; in the data active = inhibition above about 32%
Numbers stand for hits; 0 = inactive. Sampled rows, rich in hits. Any-hit rate of the full collection: about 3.5%.

SMILES | MITF primary | GPR151 ag | FBW7 act | TEAD-YAP inh
CCOC(=O)C(NC(=O)/C(=C\c1ccc(Br)cc1)NC(=O)c1ccccc1)C(C)O (stereo unspecified) | 0 | 0 | 0 | 0
O=C(NC1c2ccccc2-c2ccccc21)c1ccccc1 | 0 | 0 | 0 | 0
CCNC(=O)CNS(=O)(=O)c1ccc(I)cc1 | 0 | 0 | 0 | 0
C[C@@H]1C[C@@H]2O[C@H]2C=CC=CC(=O)Cc2c(Cl)c(O)cc(O)c2C(=O)O1 | 0 | 0 | 0 | 52
COc1ccc(/C=C/c2nc3ccccc3n2C)cc1 | 0 | 0 | 0 | 98
N#Cc1ccc(NN2C(=O)c3ccccc3C2=O)c([N+](=O)[O-])c1 | 0 | 0 | 0 | 0
CCCNc1cc(C)nc(-c2ccccc2)n1 | 0 | 0 | 0 | 0
CC(=O)Nc1ccc(Nc2ccnc(Nc3ccc4ncccc4c3)n2)cc1 | 0 | 0 | 0 | 36.6
CC(=O)/C=C/n1c(=S)oc2ccccc21 | 0 | 0 | 0 | 57
O=[N+]([O-])c1ccc(N2CCN(c3ccccc3)CC2)c2ncccc12 | 0 | 0 | 0 | 0
O=C(Nc1ccc2c(c1)OCCO2)c1ccccc1 | 0 | 0 | 0 | 0
COCCn1c(SCC(=O)N2CCCCC2)nnc1-c1cc2ccccc2cc1O | 0 | 0 | 0 | 0
CCc1cccc(C)c1NC(=O)CN(CC)S(=O)(=O)c1ccc(C)cc1 | 0 | 0 | 0 | 0
O=C(O)c1cccc(COc2ccc(I)cc2)c1 | 0 | 0 | 0 | 65
O=C(OCc1ccccc1)N1CCN2C(=O)[C@@H]3CCCN3C(=O)[C@H]2C1 | 0 | 0 | 0 | 0
CCOC(=O)c1cnc2ccc(Br)cc2c1Nc1ccc(OC)c(OC)c1 | 0 | 0 | 0 | 0
O=C(Nc1ccc(Cl)c(C(F)(F)F)c1)c1ccc(NC(=O)C2CCCO2)cc1 (stereo unspecified) | 0 | 0 | 0 | 34.1
Cc1cccc(C(=O)Nc2ncc([N+](=O)[O-])s2)c1 | 0 | 0 | 0 | 55
O=[N+]([O-])c1ccc(N2CCN(Cc3ccoc3)CC2)cc1 | 0 | 0 | 0 | 0
COc1cc(C(=O)NN=C2CCCCCC2)cc(OC)c1OC | 0 | 0 | 0 | 59.9
Cc1ccoc1C(=O)NCC1Cc2cc(-c3ccc(S(C)(=O)=O)cc3)ccc2O1 (stereo unspecified) | 0 | 0 | 0 | 39
COC(=O)Cc1c(C)c2ccc(OCC(=O)OC(C)(C)C)c(C)c2oc1=O | 0 | 0 | 0 | 0
O=C1OC(c2ccccc2Cl)=N/C1=C\c1ccccc1I | 0 | 0 | 0 | 0
Cc1ccc2oc(-c3cccc(N)c3C)nc2c1 | 0 | 0 | 0 | 43
O=[N+]([O-])c1ccc2nc(-c3ccc(OC(F)F)cc3)cn2c1 | 0 | 0 | 0 | 45
SMILES | MITF primary | GPR151 ag | FBW7 act | TEAD-YAP inh
O=C(Cn1ncn2nc(-c3cccs3)cc2c1=O)NC1CCCc2ccccc21 (stereo unspecified) | 0 | 0 | 0 | 0
O=C(CC(NCc1ccccn1)C(=O)O)Nc1cccc([N+](=O)[O-])c1 (stereo unspecified) | 0 | 0 | 0 | 0
COc1ccc2c(c1)-c1c(sn(-c3ccc(Cl)c(C(F)(F)F)c3)c1=S)C(C)(C)N2 | 0 | 0 | 0 | 0
COCCNc1ccc2ncc(-c3ccccc3F)n2n1 | 0 | 0 | 0 | 49
COc1ccccc1/C=N/Nc1nc(-c2ccccc2)cc(=O)[nH]1 | 0 | 0 | 0 | 50
Cc1ccc(S(=O)(=O)N2CCCC2CNC(=O)C(=O)NC2CCCCCC2)cc1 (stereo unspecified) | 0 | 0 | 0 | 0
Cc1cccc(NC(=O)C2CCCN(S(=O)(=O)c3ccc4c(c3)oc(=O)n4C)C2)n1 (stereo unspecified) | 0 | 0 | 0 | 34
COc1ccc(-c2cc(NCc3cccc(C(F)(F)F)c3)nc(N)n2)cc1 | 0 | 0 | 0 | 0
Cc1nnc(N(C(=O)c2cnccn2)c2ccccc2)s1 | 0 | 0 | 0 | 62
O=C(CC1C(=O)OCC2CCCCN21)Nc1ccc(I)cc1 (stereo unspecified) | 0 | 0 | 0 | 0
CC(C)Oc1ccc(-c2cc(C(=O)N/N=C/c3ccccc3O)[nH]n2)cc1 | 0 | 0 | 0 | 65.5
Cc1cccnc1Nc1nc(-c2cccs2)cs1 | 0 | 0 | 0 | 0
Cc1cc(C)cc(CN2CCN(Cc3nc(-c4ccccn4)no3)CC2=O)c1 | 0 | 0 | 0 | 0
CCc1cc2c(cc3c(=O)n(CCCC(=O)O)ncn32)s1 | 0 | 0 | 0 | 35
Cn1cnc([N+](=O)[O-])c1Sc1nc2ccccc2[nH]1 | 0 | 0 | 0 | 56.2
O=C(Nc1ccc(F)cc1)c1cccc(S(=O)(=O)N2CCCc3ccccc32)c1 | 0 | 0 | 0 | 39.9
Oc1cccc(C=Nc2ccc(Br)cc2)c1O | 0 | 0 | 0 | 0
O=C(O)CN1C(=O)/C(=C\c2ccc(O)cc2O)SC1=S | 87 | 0 | 0 | 0
CC1CC(C)CN(S(=O)(=O)c2ccc(F)c(C(=O)Nc3cccc(Cl)c3Cl)c2)C1 (stereo unspecified) | 0 | 0 | 0 | 0
N#Cc1ccc(/C=C(\C(=O)C(=O)O)c2ccc3ccccc3n2)cc1 | 0 | 0 | 0 | 0
O=C(Nc1cc(C(=O)Nc2ccc(S(=O)(=O)O)cc2S(=O)(=O)O)cc(C(=O)Nc2ccc(S(=O)(=O)O)cc2S(=O)(=O)O)c1)Nc1cc(C(=O)Nc2ccc(S(=O)(=O)O)cc2S(=O)(=O)O)cc(C(=O)Nc2ccc(S(=O)(=O)O)cc2S(=O)(=O)O)c1 | 0 | 0 | 0 | 0
Cc1cc(C)nc(NS(=O)(=O)c2ccc(Nc3ncnc(N)c3[N+](=O)[O-])cc2)n1 | 0 | 0 | 0 | 0
COc1ccc(CCNS(=O)(=O)c2ccc3c(c2)NC(=O)CC(=O)N3)cc1OC | 0 | 0 | 0 | 0
Cc1cc(C)nc(SCC(=O)Nc2ccc(N3CCOCC3)c(Cl)c2)n1 | 0 | 0 | 0 | 32
Cc1ccc(NC(=O)CCOc2ccccc2)cc1Cl | 0 | 0 | 2.4 | 0
SMILES | MITF primary | GPR151 ag | FBW7 act | TEAD-YAP inh
O=C(N/N=C/c1cccc2ccccc12)c1n[nH]c2c1CCC2 | 0 | 0 | 0 | 46.6
COc1cc(C=C2C(=O)NC(=O)NC2=O)cc(Cl)c1OCc1ccc([N+](=O)[O-])cc1 | 0 | 0 | 0 | 0
Cc1ccc(-c2cccc3cnc(Nc4cccc(C(=O)N5CCOCC5)c4)nc23)cn1 | 0 | 0 | 0 | 32
CCCNc1nc(Nc2cccnc2)nc2c1ncn2-c1ccsc1 | 0 | 0 | 0 | 61.0
CCOC(=O)c1sc(N2C(=O)C(=O)/C(=C(/O)c3ccc(OCC)c(C)c3)C2c2ccc(F)cc2)nc1C (stereo unspecified) | 0 | 0 | 0 | 0
CCCc1c(C)nc2c(C(=O)NCc3ccc(F)cc3)c[nH]n2c1=O | 0 | 0 | 0 | 0
NC(=O)c1ccc(-c2ccc(N3CCOCC3)nc2)s1 | 0 | 0 | 0 | 50
O=C1NC(=O)N(c2ccccc2)C(=O)/C1=C\c1ccc(I)o1 | 74 | 0 | 0 | 0
O=C(Nc1ccc(Oc2ccccc2)cc1)c1ccc(F)c(S(=O)(=O)NC2CCCC2)c1 | 0 | 0 | 0 | 65
Cc1cc(C(=O)COC(=O)c2n[nH]c3ccccc23)c(C)n1CC1CCCO1 (stereo unspecified) | 0 | 0 | 0 | 94
C=C(C)CN1CCN(C(=O)C(C)N2C(=O)c3ccccc3C2=O)CC1 (stereo unspecified) | 0 | 0 | 0 | 0
COc1cc(C2CC(=O)Nc3c2ccc2ccccc32)c(Br)c(OC)c1OC (stereo unspecified) | 0 | 0 | 0 | 59
O=C(c1cnc(N2CCN(c3ccccn3)CC2)c2ccccc12)N1CCC(Cc2ccccc2)CC1 | 0 | 0 | 0 | 0
O=C1Cc2ccccc2N1C1CCN(CC(O)COc2ccccc2)CC1 (stereo unspecified) | 0 | 0 | 0 | 36.0
